Test results taken from PubChem BioAssay AID1159580 (chemical genetic matrix, 2015).
About 2,000 (36%) of roughly 5,500 compounds were called active. Another 18% or so got no clear call; they are omitted. No stated cut-off is given here; in the data, active means normalized growth mostly below about 0.91 (no sharp cut-off); inconclusive means no clear call, values can overlap the other calls; inactive means mostly above about 0.92. This is one part of the list.

Test: chemical genetic growth profiling, strain panel (AID 1159580);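 further: tested at 20 µM; growth read once vehicle control cultures reached saturation at 30 °C; 1 = growth at the plate median or of vehicle wells; lower values mean less growth of the strain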
Conditions: S. cerevisiae deletion strains, growth OD

Measured: normalized growth

CC1CCN(CC[C@H]2CCCN2S(=O)(=O)c2cccc(O)c2)CC1
inactive: locus YAL040C, strain CLN3, hits give low values 0.99 | locus YCL061C, strain MRC1 (second series), hits give low values 1 | locus YDR363W, strain ESC2, hits give low values 0.986 | locus YER002W, strain NOP16, hits give low values 0.989 | locus YGR078C, strain PAC10, hits give low values 1.02 | locus YMR263W, strain SAP30, hits give low values 1 | locus YMR307W, strain GAS1, hits give low values 1.03 | locus YNL128W, strain TEP1, hits give low values 1.01 | locus YNL175C, strain NOP13, hits give low values 1.01 | locus YNL197C, strain WHI3, hits give low values 1.01 | locus YNL224C, strain SQS1, hits give low values 1 | locus YNL322C, strain KRE1, hits give low values 0.984 | locus YOR083W, strain WHI5 (second series), hits give low values 1.03
